This is an account of results in PubChem BioAssay.

The source made the active and inactive calls. Unless noted, how the calls were made is not given here.

Test [1] in a line: compound effects on lung adenocarcinoma cell viability – A549, calcein-AM fluorescence, 48 h, basal, profiling panel (AID 1162). Further: test concentration not given here. To be noted: higher = more signal.
Test [2] in a line: compound effects on differentiated 3T3-L1 adipocyte viability – cell-based, 3T3-L1 adipocytes, calcein-AM fluorescence, 48 h, basal, profiling panel (AID 1163). Further: test concentration not given here. The conditions noted are these: 3T3-L1 adipocytes viability, higher = more signal.
The nature of test [3]: compound effects on hepatocellular carcinoma cell viability – HepG2, calcein-AM fluorescence, 48 h, basal, profiling panel (AID 1164). Further: test concentration not given here. To be noted: higher = more signal.
Test [4] in a line: compound effects on multiple myeloma cell viability – MM1S, calcein-AM fluorescence, 48 h, basal, profiling panel (AID 1165).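 Further: viability of MM1S multiple myeloma cells under basal unstimulated conditions; test concentration not given here.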 To be noted: higher = more signal.
Test [5] is described as follows: calcein-AM signal in unstimulated myeloma cells – cell-based, calcein-AM fluorescence, 48 h, PK04 Diversity Set, profiling panel (AID 1166).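 Further: cells grown under basal conditions without added stimulus; test concentration not given here.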 To be noted: RPMI8226 myeloma viability, higher = more signal.
The nature of test [6]: JC-1 mitochondrial signal, unstimulated HepG2 cells – cell-based, JC-1 fluorescence, 24 h, 100 nL compound, profiling panel (AID 1167). Further: test concentration not given here. To be noted: HepG2 mitochondrial potential, higher = more signal.
Test [7] is described as follows: JC-1 mitochondrial signal, unstimulated adipocytes – cell-based, JC-1 fluorescence, 3T3-L1 adipocytes, 24 h, 100 nL compound, profiling panel (AID 1168). Further: test concentration not given here. To be noted: JC-1 mitochondrial fluorescence, higher = more signal, called active from +8 up or from −8 down.
Test [8] can be described thus: JC-1 mitochondrial signal, unstimulated myeloma cells – cell-based, JC-1 fluorescence, RPMI8226, 24 h, 100 nL compound, profiling panel (AID 1169). Further: test concentration not given here. The conditions noted are these: JC-1 mitochondrial potential fluorescence, higher = more signal.
Test [9] can be described thus: JC-1 mitochondrial signal, unstimulated MM1S myeloma – cell-based, JC-1 fluorescence, 24 h, 100 nL compound, profiling panel (AID 1170). Further: test concentration not given here. The conditions noted are these: MM1S mitochondrial potential, higher = more signal.
Test [10] in a line: resazurin metabolic signal in A549 cells – cell-based, resazurin fluorescence, 24 h, PK04 Diversity Set, profiling panel (AID 1171). Further: test concentration not given here. The conditions noted are these: A549 viability, higher = more signal, called active from +8 up or from −8 down.
The nature of test [11]: resazurin metabolic signal in HepG2 cells – cell-based, resazurin fluorescence, 24 h, PK04 Diversity Set, profiling panel (AID 1172). Further: test concentration not given here. The conditions noted are these: HepG2 viability, higher = more signal.
A short description of test [12]: budding yeast growth changes without added modifier – OD600, strain BY4716, 24 h, basal condition, primary screen (AID 1173). The conditions noted are these: S. cerevisiae BY4716 growth, OD600, 24 h; higher = more signal, called active from +8 up or from −8 down.
The nature of test [13]: viability profiling in MM1S myeloma cells – cell-based, resazurin fluorescence, basal, 24 h, PK04 Diversity Set, profiling panel (AID 1174). Further: test concentration not given here. To be noted: higher = more signal, called active from +8 up or from −8 down. Background: The colour change of resazurin is a common sign of viable cells or microbes.
Test [14] concerns the target Dihydroorotate dehydrogenase (quinone), mitochondrial (Plasmodium falciparum (isolate 3D7)) (UniProt Q08210). The experiment in a line: inhibition of P. falciparum DHODH – biochemical, C-terminal His tag, absorbance 600 nm, primary screen (AID 1175).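 Further: recombinant parasite enzyme with a five histidine tag at its C terminus; test concentration not given here.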 The conditions noted are these: PfDHODH enzyme, DCIP absorbance 600 nm; higher = more signal, called active from +8 up or from −8 down.

The nature of test [15]: inhibition of PAO1 biofilm formation – strain PAO1, LB-PBS medium, absorbance 600 nm, primary screen (AID 1176). Further: test concentration not given here. The conditions noted are these: P. aeruginosa PAO1 growth/biofilm, A600, 12 h; higher = more signal.
Test [16] can be described thus: growth modulation of vineyard yeast isolate – strain RM11-1a, OD600, basal, 24 h, primary screen (AID 1177).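 Further: cultures grown under basal conditions with no added stressor; test concentration not given here.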 To be noted: S. cerevisiae RM11-1a growth, OD600, 24 h; higher = more signal, called active from +8 up or from −8 down.
A short description of test [17]: growth of efflux-deficient E. coli DRC39 – strain DRC39, OD650, 24 h, E. coli filamentation inducers, primary screen (AID 1178).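 Further: growth measured as culture turbidity by optical density at 650 nm; test concentration not given here.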 To be noted: E. coli DRC39 acrAB, higher = more signal, called active from +8 up or from −8 down.
A short description of test [18]: growth of efflux-deficient E. coli DRC39 – strain DRC39, OD650, 48 h, E. coli filamentation inducers, primary screen (AID 1179).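 Further: screen aims at cell division blockers that make cells filament.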 To be noted: E. coli DRC39 delta-acrAB growth, higher = more signal, called active from +8 up or from −8 down.
The nature of test [19]: viability profiling in RPMI8226 myeloma cells – cell-based, resazurin fluorescence, basal, 24 h, PK04 Diversity Set, profiling panel (AID 1180).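 Further: RPMI8826 multiple myeloma cell line at 5000 cells per well; test concentration not given here.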 The conditions noted are these: higher = more signal.
Test [20] deals with E3 ubiquitin-protein ligase XIAP (Homo sapiens) (UniProt P98170). Put plainly: small molecules binding XIAP protein – biophysical, small-molecule microarray, fluorescence 635 nm, primary screen (AID 1181).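 Further: score merges 667 nm emission and signal to noise over triplicate slides.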 The conditions noted are these: higher = more signal.
Chain of E3 ubiquitin-protein ligase XIAP (Homo sapiens) (P98170 whole entry, looked up): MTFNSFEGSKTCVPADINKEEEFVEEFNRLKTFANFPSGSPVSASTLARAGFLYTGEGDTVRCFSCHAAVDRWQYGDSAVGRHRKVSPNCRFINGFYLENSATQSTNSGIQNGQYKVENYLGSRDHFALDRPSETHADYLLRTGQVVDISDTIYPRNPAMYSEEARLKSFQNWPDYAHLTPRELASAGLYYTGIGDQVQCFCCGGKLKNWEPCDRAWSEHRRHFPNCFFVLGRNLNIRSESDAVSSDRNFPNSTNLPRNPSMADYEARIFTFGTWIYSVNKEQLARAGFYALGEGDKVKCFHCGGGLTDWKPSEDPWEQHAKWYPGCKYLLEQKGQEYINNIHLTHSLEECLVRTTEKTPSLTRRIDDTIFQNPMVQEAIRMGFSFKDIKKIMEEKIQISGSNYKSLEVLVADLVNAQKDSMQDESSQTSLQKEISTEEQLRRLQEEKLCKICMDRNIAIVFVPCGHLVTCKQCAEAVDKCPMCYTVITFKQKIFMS

Chain of Dihydroorotate dehydrogenase (quinone), mitochondrial (Plasmodium falciparum (isolate 3D7)) (Q08210 whole entry, looked up): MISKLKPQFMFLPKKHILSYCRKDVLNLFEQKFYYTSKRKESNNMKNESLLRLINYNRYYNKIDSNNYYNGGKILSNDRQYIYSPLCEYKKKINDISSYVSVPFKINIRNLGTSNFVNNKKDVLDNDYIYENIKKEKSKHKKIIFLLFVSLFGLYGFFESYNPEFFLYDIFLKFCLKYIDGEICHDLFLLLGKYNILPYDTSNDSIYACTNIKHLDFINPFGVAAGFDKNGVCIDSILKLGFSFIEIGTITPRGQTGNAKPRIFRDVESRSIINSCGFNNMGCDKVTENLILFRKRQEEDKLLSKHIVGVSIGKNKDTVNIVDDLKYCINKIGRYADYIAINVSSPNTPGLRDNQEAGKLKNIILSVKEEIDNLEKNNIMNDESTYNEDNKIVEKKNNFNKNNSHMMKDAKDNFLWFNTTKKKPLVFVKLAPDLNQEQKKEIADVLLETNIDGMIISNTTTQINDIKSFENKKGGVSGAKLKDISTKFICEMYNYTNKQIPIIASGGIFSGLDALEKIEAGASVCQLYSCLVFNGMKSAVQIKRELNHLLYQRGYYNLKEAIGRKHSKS

`COC(=O)[C@H](Cc1ccccc1)N1CC2=C[C@@H](C3CC3)n3c(=O)n(C)c(=O)n3[C@H]2[C@@H]1[C@@H](O)Cc1ccccc1`: the z-score was 1.97 in test [1]; -0.375 in [2]; 0.888 in test [3]; 0.378 in test [4]; -0.473 in test [5]; 1.49 in [6]. For the same molecule, the z-score was -1.06 (inactive) in test [7]; 0.223 in test [8]; -0.804 in [9]; 0.138 (inactive) in test [10]; -0.0568 in test [11]; -1.18 (inactive) in test [12]. In addition, the z-score in [13] is -1.07 (inactive); in test [15], 0.0937 (inactive); in test [16], -0.143 (inactive); in test [17] it was -0.172 (inactive); in test [18], -0.228 (inactive); in test [19], 0.358. The results for the composite z-score in test [14] and in test [20] were -0.174 (inactive) and -0.142, respectively.

For `CC(CO)N1C(=O)[C@@H]2C3C(=O)OCCC/C=C\[C@H]3OC23C=CCN(C(C)(C)C)C(=O)[C@@H]13` (stereo not given in full), the z-score is -0.241 in test [1]; -0.557 in [2]; 0.775 in test [3]; 1.41 in test [4]; 0.995 in test [5]; 0.285 in test [6]. In addition, the z-score was 0.521 (inactive) in test [7]; -0.458 in test [8]; -1.26 in test [9]; -0.717 (inactive) in test [10]; -0.181 in test [11]; -0.382 (inactive) in [12]. Further, the z-score in [13] was -0.261 (inactive); in [15], 0.727 (inactive); in test [16] it was -0.0192 (inactive); in test [17], 0.855 (inactive); in [18], 0.956 (inactive); in [19], -0.178. For the same molecule, the values for the composite z-score in test [14] and in test [20] were -4.03 (inactive) and 0.801, respectively.

For `COCCOC(=O)N1C(=O)[C@@]2(c3cc(C#CCC(C(=O)OC)C(=O)OC)ccc31)[C@H](C(=O)Nc1nc3ccccc3s1)[C@H]1C(=O)O[C@H](c3ccccc3)[C@H](c3ccccc3)N1[C@@H]2c1ccccc1OCCO`, the z-score was 1.84 in [1]; 0.6 in test [2]; 1.31 in [3]; -0.139 in test [4]; 0.199 in test [5]; -2.23 in test [6]. The z-score is 0.803 (inactive) in [7]; -0.859 in test [8]; -1.19 in test [9]; -0.454 (inactive) in test [10]; -0.397 in test [11]; 1.3 (inactive) in test [12]. Also, the z-score in test [13] was -1.38 (inactive); in test [15] it was 2.96 (inactive); in test [16], 2.8 (inactive); in test [17], 0.0871 (inactive); in [18], 0.642 (inactive); in [19], -0.39. For the same molecule, the composite z-score in test [14] is -0.715 (inactive); in test [20], 0.109.

With `O=C(OCc1ccccc1)C1=CCC2c3[nH]c4ccccc4c3C(=O)C1N2S(=O)(=O)c1ccccc1[N+](=O)[O-]` (stereo not given), the z-score was -0.725 in test [1]; -0.816 in test [2]; -0.267 in [3]; -0.624 in test [4]; -0.286 in [5]; -3.06 in test [6]. The z-score in test [7] was -4.43 (inactive); in test [8], -1.14; in test [9], -3.28; in test [10], -0.311 (inactive); in test [11], -0.106; in test [12], 1.57 (inactive). The z-score was -1.2 (inactive) in test [13]; 0.381 (inactive) in test [15]; 0.714 (inactive) in test [16]; -1.04 (inactive) in test [17]; -1.43 (inactive) in test [18]; -0.878 in test [19]. Also, the composite z-score in test [14] is -0.386 (inactive); in [20] it was -0.113.
